# Results reported in the supplement of paper PMC8728848.
# This is one part of a sample in which the strongest signals are shown more often than they occur.
# B1: LSectin (Mus musculus), Q8BNX1 (protein)
# chain: MNTGEYNKLGSAIEEVSRGQLGRWECYKQRLFFLVLALLVATVLWALILSTLLSSASSKLRVLLSHQDLLRTNASEQKMTLSSLKDDIGACRNCCSVTKAQLQTTLAEFKDIQAKLMEQESILKELQERVTQDLAKASRDRENIRSELFQALEAVKRQNSSCEQCPPSWLPFQGSCYYFSETQATWDTAQSYCGGQGAHLVIVRGLNEQGFLSQHTRGRGYWLGLRAVRHLNKIQGYRWVDGASLNFSHWNSGEPNDSRGHEDCIMMLHSGLWNDAPCTNERDGWICEKRSSCY
# Legend:
# Test in all cases: glycan array binding signal (z-score within array); higher = stronger binding
# Conditions in all cases: glycan notation: IUPAC condensed, linker removed
# [1] = target: Fuc(a1-2)Gal(b1-3)GlcNAc(b1-2)Man(a1-3)[Fuc(a1-2)Gal(b1-3)GlcNAc(b1-2)Man(a1-6)]Man(b1-4)GlcNAc(b1-4)GlcNAc
# Outline: (§1)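 Columns mapping to the same glycan were averaged after glycan names were converted to IUPAC-condensed notation. The data come from 3228 arrays in the Consortium for Functional Glycomics database, limited to those with an available protein sequence. Binding is reported as a within-array Z-score averaged across arrays of one protein sequence and across linkers.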
# [2] = target: Fuc(a1-2)Gal(b1-3)GlcNAc(b1-3)[Fuc(a1-3)[Gal(b1-4)]GlcNAc(b1-6)]Gal(b1-4)Glc
# Outline: as §1
# [3] = target: Fuc(a1-2)Gal(b1-3)GlcNAc(b1-3)[Gal(b1-4)GlcNAc(b1-6)]Gal(b1-4)Glc
# Outline: as §1
# Fuc(a1-2)[Gal(a1-3)]Gal = target: Fuc(a1-2)[Gal(a1-3)]Gal
# Outline: as §1
# [4] = target: Fuc(a1-2)[Gal(a1-3)]Gal(b1-4)[Fuc(a1-3)]Glc
# Outline: as §1
# [5] = target: Fuc(a1-2)[GalNAc(a1-3)]Gal(b1-4)GlcNAc
# Outline: as §1
# [6] = target: Fuc(a1-2)[GalNAc(a1-3)]Gal(b1-4)GlcNAc(b1-3)Gal(b1-4)GlcNAc
# Outline: as §1
# [7] = target: Fuc(a1-3)[Gal(b1-4)]GlcNAc(b1-2)Man(a1-3)[Fuc(a1-3)[Gal(b1-4)]GlcNAc(b1-2)Man(a1-6)]Man(b1-4)GlcNAc(b1-4)GlcNAc
# Outline: as §1
# [8] = target: Gal(a1-4)Gal(b1-4)GlcNAc(b1-2)Man(a1-3)[Gal(a1-4)Gal(b1-4)GlcNAc(b1-2)Man(a1-6)]Man(b1-4)GlcNAc(b1-4)GlcNAc
# Outline: as §1
# Gal(b1-3)GlcNAc = target: Gal(b1-3)GlcNAc
# Outline: as §1
# [9] = target: Gal(b1-3)GlcNAc(b1-3)Gal(b1-3)GlcNAc
# Outline: as §1
# [10] = target: Gal(b1-3)GlcNAc(b1-3)Gal(b1-4)GlcNAc
# Outline: as §1
# [11] = target: Gal(b1-3)[Fuc(a1-4)]GlcNAc(b1-3)Gal(b1-3)[Fuc(a1-4)]GlcNAc
# Outline: as §1
# [12] = target: Gal(b1-4)GlcNAc(b1-2)Man(a1-6)[GlcNAc(b1-2)Man(a1-3)]Man(b1-4)GlcNAc(b1-4)GlcNAc
# Outline: as §1
# [13] = target: Gal(b1-4)GlcNAc(b1-3)[Gal(b1-4)GlcNAc(b1-6)]GalNAc
# Outline: as §1
# Gal6S(b1-3)GlcNAc = target: Gal6S(b1-3)GlcNAc
# Outline: as §1
# [14] = target: GalNAc(a1-3)GalNAc(a1-3)Gal(a1-4)Gal(b1-4)GlcNAc
# Outline: as §1
# Glc(b1-4)Glc = target: Glc(b1-4)Glc
# Outline: as §1
# GlcA(b1-3)Gal = target: GlcA(b1-3)Gal
# Outline: as §1
# [15] = target: GlcNAc(a1-3)Gal(b1-4)GlcNAc
# Outline: as §1
# [16] = target: GlcNAc(b1-2)Man(a1-3)[GlcNAc(b1-2)Man(a1-6)]Man(b1-4)GlcNAc(b1-4)GlcNAc
# Outline: as §1
# [17] = target: GlcNAc(b1-2)Man(a1-3)[GlcNAc(b1-2)Man(a1-6)]Man(b1-4)GlcNAc(b1-4)[Fuc(a1-6)]GlcNAc
# Outline: as §1
# [18] = target: GlcNAc(b1-2)Man(a1-3)[GlcNAc(b1-4)][GlcNAc(b1-2)Man(a1-6)]Man(b1-4)GlcNAc(b1-4)GlcNAc
# Outline: as §1
# [19] = target: GlcNAc(b1-2)[GlcNAc(b1-6)]Man(a1-6)[GlcNAc(b1-2)Man(a1-3)]Man(b1-4)GlcNAc(b1-4)GlcNAc
# Outline: as §1
# [20] = target: GlcNAc(b1-2)[GlcNAc(b1-6)]Man(a1-6)[GlcNAc(b1-2)Man(a1-3)][GlcNAc(b1-4)]Man(b1-4)GlcNAc(b1-4)GlcNAc
# Outline: as §1
# GlcNAc(b1-3)Gal = target: GlcNAc(b1-3)Gal
# Outline: as §1
# GlcNAc3Prop(b1-4)GlcNAc = target: GlcNAc3Prop(b1-4)GlcNAc
# Outline: as §1
# [21] = target: Man(a1-3)[Man(a1-6)]Man(a1-6)[Man(a1-3)]Man(b1-4)GlcNAc(b1-4)GlcNAc
# Outline: as §1
# Neu5Ac(a2-3)Gal = target: Neu5Ac(a2-3)Gal
# Outline: as §1
# [22] = target: Neu5Ac(a2-3)Gal(b1-4)[Fuc(a1-3)]GlcNAc(b1-3)GalNAc
# Outline: as §1
binder,measurement,setting,value
B1,glycan array binding signal (z-score),[1],-0.18
same,glycan array binding signal (z-score),[2],-0.187
same,glycan array binding signal (z-score),[3],-0.188
same,glycan array binding signal (z-score),Fuc(a1-2)[Gal(a1-3)]Gal,-0.145
same,glycan array binding signal (z-score),[4],-0.124
same,glycan array binding signal (z-score),[5],-0.176
same,glycan array binding signal (z-score),[6],-0.185
same,glycan array binding signal (z-score),[7],-0.158
same,glycan array binding signal (z-score),[8],-0.18
same,glycan array binding signal (z-score),Gal(b1-3)GlcNAc,-0.132
same,glycan array binding signal (z-score),[9],-0.18
same,glycan array binding signal (z-score),[10],-0.175
same,glycan array binding signal (z-score),[11],-0.172
same,glycan array binding signal (z-score),[12],4.08
same,glycan array binding signal (z-score),[13],-0.192
same,glycan array binding signal (z-score),Gal6S(b1-3)GlcNAc,-0.188
same,glycan array binding signal (z-score),[14],-0.19
same,glycan array binding signal (z-score),Glc(b1-4)Glc,-0.17
same,glycan array binding signal (z-score),GlcA(b1-3)Gal,-0.169
same,glycan array binding signal (z-score),[15],-0.14
same,glycan array binding signal (z-score),[16],6.38
same,glycan array binding signal (z-score),[17],5.47
same,glycan array binding signal (z-score),[18],7.84
same,glycan array binding signal (z-score),[19],4.99
same,glycan array binding signal (z-score),[20],7.22
same,glycan array binding signal (z-score),GlcNAc(b1-3)Gal,-0.164
same,glycan array binding signal (z-score),GlcNAc3Prop(b1-4)GlcNAc,-0.168
same,glycan array binding signal (z-score),[21],-0.172
same,glycan array binding signal (z-score),Neu5Ac(a2-3)Gal,-0.148
same,glycan array binding signal (z-score),[22],-0.154
